± gives the standard deviation.
System: MILI (PIWIL2) piRISC loaded with L1MC piRNA (26 nt)
Assay: pre-steady-state target cleavage rate (min^-1); guide: L1MC piRNA 5'p-UAACUAAAUACUAUGCAAGCUGUAGG; MIWI and MILI are mouse PIWI proteins and EfPiwi is from a freshwater sponge; tags in brackets are library labels; higher = faster piRNA-guided slicing of the target
In short: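 Sequencing of uncleaved targets, normalised to depth and to weakly complementary targets, was the readout of this Cleave-'n-Seq assay. A transcribed, DNA-blocked target RNA library (0.1 nM) was mixed with 1 nM active affinity-purified piRISC carrying one synthetic guide, with or without 500 nM GTSF1 partner protein, in HEPES–potassium acetate buffer at 33 °C for 0–8 or 0–960 min. Three trials were pooled, k3 was capped at 0.0001 min^-1, and a burst-and-steady-state fit gave the pre-steady-state cleavage rate.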

[1] = auxiliary factor: 500 nM mouse GTSF1
[2] = auxiliary factor: none (no GTSF1)

Sequence | pre-steady-state target cleavage rate [1] | pre-steady-state target cleavage rate [2]
UCCUGGUACAGCUUGGAUAGUUUUUAGUUA | 0.0597 ± 0.014 | 0.00594 ± 0.0035
UCCUGGAUCUCCUUGCAUAGUAUUUAGUUA | 0.226 ± 0.014 | 0.00588 ± 0.0018
UCCUGGAUCAGCUUGCAUAGUAUCUUAGUUA | 0.234 ± 0.021 | 0.00648 ± 0.0025
UCCUGGAUGUCCUAGCAUAGUUUUUAGUUA | 0.0106 ± 0.0049 | 0.00512 ± 0.0022
UCCUGGAACAGCUUGCAUAGUAUUUGAGUUA | 0.209 ± 0.035 | 0.00299 ± 0.003
UCCUGGAUGUCGUUGCAUAGUAAUUUAGUUA | 0.0127 ± 0.0059 | 0.00447 ± 0.0029
UCCUGGAUGUCGAUGCAUAGUAUUUGAGUUA | 0.125 ± 0.027 | 0.00324 ± 0.0024
UCCUGGUACUGCUUGCAUACUAUUUAGUUA | 0.0502 ± 0.015 | 0.00418 ± 0.0039
UCCUGGAUGUCCUUGCUUAGUUUUUAGUUA | 0.0152 ± 0.0067 | 0.00494 ± 0.0023
UCCUGGAUGUCCUUGCAUUGUAUAUAGUUA | 0.0803 ± 0.022 | 0.00438 ± 0.0024
UCCUGGAUGUGCAUGCUUAGUAUUUAGUUA | 0.0349 ± 0.011 | 0.0103 ± 0.0032
UCCUGGAUGUCGUUGCAUAGUAUUUAAGUUA | 0.191 ± 0.032 | 0.00676 ± 0.0028
UCCUGGAUGUCGAUGCAUAGUAAUUAGUUA | 0.0524 ± 0.011 | 0.00499 ± 0.0021
UCCUGGAUGUCGAAGCAUAGUAUAUUAGUUA | 0.0302 ± 0.0085 | 0.00411 ± 0.0026
UCCUGGAUGAGCUUGCUUAGUAUUUUGUUA | 0.138 ± 0.021 | 0.00587 ± 0.0022
UCCUGGAUGUCGUUGCAGAGUAUUUAGUUA | 0.0117 ± 0.0043 | 0.0038 ± 0.0022
UCCUGGAUGUGCUUGCAUUGUAAUUAGUUA | 0.0229 ± 0.0072 | 0.00338 ± 0.0033

Sequence | pre-steady-state target cleavage rate [1] | pre-steady-state target cleavage rate [2]
UCCUGGAACAGCUUGCAUAGAUUUUAGUUA | 0.0289 ± 0.0057 | 0.003 ± 0.0026
UCCUGGAACAGCUAGCAUAGUAUAUAGUUA | 0.229 ± 0.026 | 0.00524 ± 0.0027
UCCUCCUACAGCUUGCAAAGUAUUUACUUA | 0.0765 ± 0.013 | 0.0033 ± 0.0019
UCCUGGAUCAGCUUGCUUUGUAUUUAGUUA | 0.11 ± 0.015 | 0.0038 ± 0.0028
UCCUGGAUGUGCUUGCAAAGUUUUUAGUUA | 0.00595 ± 0.0038 | 0.0065 ± 0.0023
UCCUGGAUGUCCUUGCUUUGUAUUUAGUUA | 0.00984 ± 0.0041 | 0.00458 ± 0.0025
UCCUGGAUGUCCAUGGAUAGUAUUUAGUUA | 0.0252 ± 0.0073 | 0.00317 ± 0.0025
UCCUGGUACACCUUGCAUAGUUUUUAGUUA | 0.0288 ± 0.011 | 0.00381 ± 0.0034
UCCUCCAACAGCUUGCAUAGUAUUUAGAUA | 0.192 ± 0.034 | 0.00442 ± 0.0025
UCCUGGAUGAGCAUGCAUAGUUUUUAGUUA | 0.0197 ± 0.0099 | 0.00788 ± 0.0023
UCCUGGAUGUCGAAGCAUAGUAUAUAGUUA | 0.0508 ± 0.015 | 0.00342 ± 0.0022
UCCUGGAUGAGCUUGGUUAGUAUUUAGUUA | 0.195 ± 0.02 | 0.0158 ± 0.0039
UCCUGGAUGUCGAAGCAUAGUAUUUAGGUUA | 0.0552 ± 0.0097 | 0.00259 ± 0.0025
UCCUGGUACAGCUUGGAUAGUAUUAAGUUA | 0.174 ± 0.038 | 0.00474 ± 0.0033
UCCUGGUAGUCCUUGCAUAGUAUUUAGUAA | 0.113 ± 0.025 | 0.00362 ± 0.003
UCCUGGAUGUGCUAGGAUAGUAUUUAGUUA | 0.103 ± 0.014 | 0.00564 ± 0.0022

Source: the supplement of paper PMC10338343
